# Only some compounds are listed: those with a hit (about 4.1% of all), similar ones and a draw of the others.
# CHT inh: inhibits the human high affinity choline transporter; Q9GZV3; B-score at 10 µM; actives 0.86% (n = 310,000); AID 488975; CHT-expressing cells, membrane potential dye, choline response; stronger effect = lower value;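 active means B-score over 3 SD under the library average, and starting fluorescence ratio not unusually high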;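 further: choline stimulus applied at its EC90 after an EC20 pre-addition; B-score computed on integrated fluorescence ratio after choline addition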
# MEKK2 WT-MEK5: raises or lowers MEK5 binding to wildtype human MEKK2 PB1 domain. actives 1.1% (n = 290,000). AID 1531. bead flow cytometry, Alexa488-MEK5 binding to MEKK2 WT; actives lie on both sides. binding response (% of control), % at 10 µM; in the data active means binding response below about 67% or above about 130%
# MEKK3 PB1 HTS: modulators (inhibitors or enhancers) of MEK5 binding to human MEKK3 PB1 domain | Q99759 | bead-based flow cytometry, Alexa488-MEK5 binding to MEKK3; actives lie on both sides; 0 = blocked by unlabeled MEK5, 100 = vehicle | binding response (% of control), % at 10 µM | actives 1.4% (n = 290,000);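 active means binding response more than 3 SD above or below the average of its plate-row segment, actives on both sides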;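 further: Alexa488 bead fluorescence after subtracting the streptavidin-only scavenger bead signal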
# Target sequence (Q99759 whole entry, looked up, the tested form may be a part): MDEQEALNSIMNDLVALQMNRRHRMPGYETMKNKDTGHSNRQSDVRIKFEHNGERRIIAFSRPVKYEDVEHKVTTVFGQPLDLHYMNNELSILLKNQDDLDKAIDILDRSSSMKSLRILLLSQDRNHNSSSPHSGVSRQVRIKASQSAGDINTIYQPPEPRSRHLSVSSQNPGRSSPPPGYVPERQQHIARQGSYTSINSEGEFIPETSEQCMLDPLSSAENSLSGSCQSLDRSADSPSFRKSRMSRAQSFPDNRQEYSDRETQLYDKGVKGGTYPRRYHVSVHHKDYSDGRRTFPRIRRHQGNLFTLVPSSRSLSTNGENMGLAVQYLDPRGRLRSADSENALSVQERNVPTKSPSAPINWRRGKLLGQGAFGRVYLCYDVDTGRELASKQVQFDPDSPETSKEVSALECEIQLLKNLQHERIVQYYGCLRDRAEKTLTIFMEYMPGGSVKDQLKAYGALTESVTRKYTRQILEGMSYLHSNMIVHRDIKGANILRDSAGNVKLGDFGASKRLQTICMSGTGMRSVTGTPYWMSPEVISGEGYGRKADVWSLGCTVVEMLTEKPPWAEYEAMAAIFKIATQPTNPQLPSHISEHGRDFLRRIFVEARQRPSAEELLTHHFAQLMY
# CHT allo act: human CHT allosteric activation; CHT-expressing cells, membrane potential dye, choline EC20; stronger effect = higher value; LV-AA mutant CHT in HEK293 cells; B-score at 10 µM; actives 0.49% (n = 310,000); AID 488977;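 active means initial fluorescence not abnormally high and integrated response B-score, plate-corrected, over 3 SD above library mean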
# MEKK2 mut-MEK5: signal of MEK5 binding to mutant human MEKK2 PB1 domain | actives 0.35% (n = 290,000) | percent response, % at 10 µM | bead flow cytometry, Alexa488-MEK5 binding to MEKK2 mutant | AID 1530; in the data active means percent response above about 24%, passing the limit was not always enough
# Mot1-301 SUMO: SUMOylation pathway inhibition by Mot1-301 growth rescue; S. cerevisiae Mot1-301 growth rescue, ATP luminescence, 38.5C; percent above DMSO median, 100 means doubled; growth rescue, % at 18.8 µM; actives 1% (n = 320,000); AID 2716;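 active means every valid replicate shows activation above 250% relative to neutral control wells; inactive means the rest, any valid replicate at or below 250%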
# A number is an active result; 0 = inactive; - = no result shown; + = active, no number; [ ] = dose if it differs, or a comment.
SMILES,CHT inh,MEKK2 WT-MEK5,MEKK3 PB1 HTS,CHT allo act,MEKK2 mut-MEK5,Mot1-301 SUMO
O=C(Nc1cccc(-n2cccn2)c1)C1CCCN(Cc2cc3ccccc3[nH]2)C1 (centres undefined),-,139,0,-,24,-
O=C(CN1C(=O)NC2(CCCC2)C1=O)Nc1cc(Cl)ccc1Oc1ccccc1,-,-,-,-,-,0
CC1CC(C)CN(CC(C)(C)NS(=O)(=O)c2ccc(Cl)cc2)C1 (centres undefined),0,0,0,0,0,276
O=Cc1coc2c(ccc3ccccc32)c1=O,-6.5,0,0,0,0,322
Cc1nn(C)c(C)c1C1C(C#N)=C(N)OC2=C1C(=O)CCC2 (centres undefined),0,0,0,0,0,311
O=C(Nc1ccc(Br)cc1)C(c1ccccc1)c1ccccc1,0,0,0,0,0,801
O=C(Nc1ccc(F)cc1)N1CCN(C/C=C/c2ccccc2)CC1,0,0,0,0,0,0
CCCCc1ccc(NC(=S)NCCN2CCOCC2)cc1,0,0,0,0,0,731
CC1(C(=O)O)CCC(C(=O)Nc2ccc(F)cc2)C1(C)C (centres undefined),0,0,0,0,0,0
COc1ccc(C(=O)/C=C/c2cn(CN3CCN(C)CC3)c3ccccc23)cc1,0,-,-,0,-,0
c1ccc(CCSc2ncnc3nc[nH]c23)cc1,0,0,0,0,0,0
NC(=O)c1c(NC(=O)CSc2nnc(-c3ccccc3)n2CC2CCCO2)sc2c1CCC2 (centres undefined),0,0,0,0,0,0
CCCCNC(=O)c1cc2c(-c3ccc(Cl)cc3)nn(C)c2s1,0,0,0,0,0,0
C[C@H](CO)N1C[C@H](C)[C@@H](CN(C)S(=O)(=O)c2cccs2)Oc2c(NS(=O)(=O)c3cn(C)cn3)cccc2C1=O,-,-,-,-,-,0
Cc1ccc(NC(=O)CN(C)C(=O)CSc2ccccc2F)cc1,-,-,-,-,-,0
Cc1cccc(N(C)S(=O)(=O)c2ccc(-c3cnc(C4CC4)o3)cc2)c1,0,0,0,7.3,0,0
COc1c(Br)cc(/C=N/n2c(-c3ccccc3)n[nH]c2=S)c(O)c1Br,0,0,0,0,0,0
O=C(O)c1c(-c2ccc(Cl)cc2)cn2ccccc12,0,0,0,0,0,0
COc1ccccc1C(=O)O/N=C(\c1ccccc1)c1ccncc1,0,0,0,0,0,0
O=C([O-])c1cc(-c2ccccc2)cc(-c2ccccc2)[n+]1Cc1ccccc1,0,-,-,6.8,-,0
CCS(=O)(=O)C1=NN2C(=N)/C(=C\c3ccc(OS(=O)(=O)c4ccccc4)c(OC)c3)C(=O)N=C2S1,-5.4,0,0,0,0,0
CC1CCCN(CCCNC(=O)c2cc3c(Cl)nc4ccccc4c3s2)C1 (centres undefined),0,189,0,0,54,0
CCOc1ccc(-c2cc(C(=O)OC)[nH]n2)cc1,0,0,162,0,880,0
Cc1cccc(CNC(=O)CCc2nnc(C3CCCCC3)o2)c1,0,0,0,0,0,0
COc1cc(OC)c2c(C)cc(=O)oc2c1C(CCN1CCN(c2ccccc2)CC1)c1ccc2c(c1)OCO2 (centres undefined),0,0,0,0,0,0
SMILES,CHT inh,MEKK2 WT-MEK5,MEKK3 PB1 HTS,CHT allo act,MEKK2 mut-MEK5,Mot1-301 SUMO
CN(C)CCCN(C(=O)c1ccc(C(=O)c2ccccc2)cc1)c1nc2cc3c(cc2s1)OCO3,0,170,0,0,38,0
CCOC(=O)CCCCC(=O)c1[nH]c(=O)[nH]c1CSc1nnc2c3ccccc3n(C(C)C)c2n1,0,0,131,0,0,0
CC(C)CC(c1nnnn1Cc1ccc(F)cc1)N1CCC(C(N)=O)CC1 (centres undefined),0,0,0,0,0,0
CCN1CCN(CCCNC(=O)c2ccc3c(c2)NC(=O)/C(=C\c2cccc(C)c2)S3)CC1,0,165,0,0,0,0
CCOC(=O)N1CCN(C(=O)CN(C)S(=O)(=O)c2ccc(Cl)cc2)CC1,0,0,0,0,0,0
Cn1c2ccccc2c(=O)c2c(=O)n(C3CCCCC3)c(-c3ccco3)nc21,0,0,0,0,0,580
CCOC(=O)C1=C(CS(=O)(=O)c2ccccc2)NC(=O)NC1c1ccccc1OC (centres undefined),0,0,0,0,0,0
CC1=NN(c2nc3ccccc3[nH]2)C(=O)C1Cc1ccccc1 (centres undefined),0,0,0,0,0,0
Cc1ccc(-c2nnc(CCC(=O)NCC3C4CC5CC(C4)CC3C5)o2)s1 (centres undefined),0,0,0,0,0,-
N#Cc1c(Cl)nc2c(c1C#N)CCCC2,0,0,0,0,0,0
COc1cccc(C(c2nnnn2Cc2ccccc2)N2CCN(C(=O)c3ccco3)CC2)c1OC (centres undefined),0,0,0,0,0,0
O=S(=O)(c1cccs1)N1CCN(c2ccccc2F)CC1,0,0,0,0,0,335
COc1cc(OC)c(NC(=O)CNC(=O)Cn2ccc3ccccc3c2=O)cc1Cl,0,0,0,0,0,0
COc1cccc(/C=C2/Sc3ccc(C(=O)NCCN4CCCCCC4)cc3NC2=O)c1,0,280,0,0,71,0
CC1C(=O)N(Cc2ccccc2F)c2ccccc2N1C(=O)c1c(F)cccc1F (centres undefined),-5.1,0,0,0,0,0
Cc1[nH]c(=O)c(C#N)c(C)c1CCC(=O)NCc1cccc(C(F)(F)F)c1,0,0,0,0,0,0
COc1ccc(N2CC(C(=O)N3CCN(C(=O)c4ccco4)CC3)CC2=O)cc1 (centres undefined),0,0,0,0,0,0
Cc1cccc2sc(N(CCCN(C)C)C(=O)c3ccc(C(=O)c4ccccc4)cc3)nc12,0,168,0,0,33,0
CC1Oc2ccccc2C=C1C1/C(=C(/O)c2ccccc2)C(=O)C(=O)N1CCCN(C)C (centres undefined),0,0,0,0,0,286
CCOC(=O)c1c(NC(=O)C(NCCN(C)C)c2ccccc2)sc2c1CCCC2 (centres undefined),0,171,0,0,43,0
Cc1cc([N+](=O)[O-])ccc1NC(=O)CSc1nncn1-c1ccccn1,0,0,0,0,0,737
COCC(=O)N1CCCC(CNS(=O)(=O)c2ccc(OC)cc2)C1 (centres undefined),0,0,0,0,0,670
O=c1c2c3c(sc2nc(NCCO)n1-c1ccccc1)CCCC3,0,0,0,0,0,0
COc1ccccc1NS(=O)(=O)c1cc([N+](=O)[O-])ccc1N/N=C/c1c[nH]c2ccccc12,0,-1.0,0,0,0,0
COc1ccc(CNC(=O)Cn2nc(Cc3cccnc3)c3ccccc3c2=O)cc1,0,0,0,0,0,439
COC(=O)C1CCN(C(=O)COC(=O)/C=C/c2ccc(O)c(OC)c2)CC1,-,-,-,-,-,0
COc1ccc(NS(=O)(=O)c2ccc(NC(C)=O)cc2)c(OC)c1,0,0,0,0,0,0

# Source: PubChem (several laboratories)
